Laboratory results reported in PubChem BioAssay AID1508625 (Wald Lab, School of Medicine, Case Western Reserve …, 2021).

Test: small molecules boosting NK-mediated OVCAR3 lysis – imaging, primary NK cells, calcein-AM imaging, primary screen (AID 1508625);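 further: compound given to NK cells 16 h before adding targets at 1.5 to 1 ratio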;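 on z-score: more negative robust z means stronger NK killing of tumor cells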
Conditions: OVCAR3 lysis by primary NK cells, at 5 µM; z-score: measured here: robust Z-score, single-point normalisation

| SMILES | corrected activity, negative = more killing [%] | z-score |
| --- | --- | --- |
| Cc1noc(C)c1S(=O)(=O)Nc1ccc(C(=O)Nc2cccc(Cl)c2)cc1 | -7.43 | -1.82 |
| CCC1CCCCN1C(=O)c1cc2c(=O)n3ccccc3nc2s1 (configuration not stated) | -5.2 | -1.47 |
| Cc1ccccc1NC(=O)OCc1ccccc1 | -1.84 | -1.03 |
| Cc1ccc(C=Cc2nc3ccccc3[nH]2)cc1 | 2.68 | 0.723 |
| Brc1ccc(SCCc2nc3ccccc3o2)cc1 | -4.19 | -1.56 |
| O=C(Nc1ccc([N+](=O)[O-])cc1)c1cc2c(=O)n3ccccc3nc2s1 | -3.21 | -0.91 |
| COC(=O)c1cc(Cl)c(NC(=O)c2cc3ccccc3oc2=O)cc1OC | -1.77 | -0.79 |
| O=C1c2ccccc2C(=O)c2c1cc(F)cc2N1CCCCC1 | -1.34 | -0.401 |
| CC1=NN(C(=O)c2ccc(C(N)=O)cc2)C(O)(C(F)(F)F)C1 (configuration not stated) | -1.91 | -0.786 |
| O=C1C(=O)N(Cc2cccnc2)C(c2ccccc2)C1=C(O)c1ccc(F)cc1 (configuration not stated) | -1.93 | -0.837 |
| COc1cc2c(cc1NC(=O)Nc1cc3oc4ccccc4c3cc1OC)oc1ccccc12 | -6.21 | -1.85 |
| COc1ccc(C)cc1NC(=O)c1sc2nc(C)nc(N3CCCCC3C)c2c1C (configuration not stated) | -3.27 | -1.75 |
| O=C(CCCC(=O)Nc1cccc(Cl)c1)Nc1cccc(Cl)c1 | -2.22 | -0.828 |
| CNC(=O)C(C)Oc1cccc(Cl)c1 (configuration not stated) | -2.63 | -1.46 |
| CC1=C(C(=O)Nc2cccc(Cl)c2)C(c2cccc(Cl)c2)NC(=O)N1 (configuration not stated) | -1.94 | -0.84 |
| O=[N+]([O-])c1ccc(OCc2ccc(Br)cc2)cc1 | -1.79 | -0.994 |
| CCCSc1nc2c([nH]c3ccccc32)c(=O)n1-c1ccc(OC)cc1 | -5.59 | -1.39 |
| Cc1nc2ccccc2n1Cc1cccc2ccccc12 | -3.88 | -2.01 |
| COC(=O)c1ccc(C=NN2CCN(c3ccccn3)CC2)cc1 | -4.57 | -2 |
| O=C1CCC(=O)N1c1ccc(NCc2ccc(Cl)cc2)c([N+](=O)[O-])c1 | -4.48 | -1.63 |
| O=C(Nc1ccc2nn(-c3cccc(Cl)c3)nc2c1)c1cccc2ccccc12 | -3.42 | -1.21 |

| SMILES | corrected activity, negative = more killing [%] | z-score |
| --- | --- | --- |
| Cc1ccc(-n2ncc3c(=O)[nH]c(SCC(C)C)nc32)cc1C | -9.35 | -2.29 |
| Cn1c2ccccc2n2c(SCC(=O)O)nnc12 | -4.88 | -2.01 |
| CCCOc1cccc(C(=O)Nc2ccc3nn(-c4ccc(OC)cc4)nc3c2)c1 | -3.41 | -1.21 |
| Cc1nc2ccc3nc(NC(=O)c4cc([N+](=O)[O-])ccc4Cl)sc3c2s1 | -2.51 | -0.528 |
| C=CCn1c(COc2cccc3cccnc23)nnc1SCC(=O)OC | -7.09 | -2.01 |
| O=C(Nc1ccccc1-c1nc2ccccc2[nH]1)c1ccc(S(=O)(=O)N2CCCC2)cc1 | 0.864 | 0.306 |
| COc1cc2nc(SCC(=O)Nc3cc(C(F)(F)F)ccc3Cl)n(Cc3ccco3)c(=O)c2cc1OC | -3.79 | -1 |
| Cn1c(SCC(=O)Nc2cccc3ccccc23)nc2c([nH]c3ccccc32)c1=O | -9.34 | -2.32 |
| O=C(CCCCCn1c(=S)[nH]c2cc3c(cc2c1=O)OCO3)N1CCN(c2ccc(Cl)cc2)CC1 | -2.25 | -0.597 |
| Cc1ccc(S(=O)(=O)NCc2cc(-c3nn(C)c(=O)c4ccccc34)ccc2C)cc1 | -2.25 | -0.924 |
| COCc1cc(C)[nH]c(=O)c1C(=O)NC12CC3CC(CC(C3)C1)C2 | -5.27 | -1.57 |
| CCOc1ccc(C2C(=C(O)c3ccc(Cl)cc3)C(=O)C(=O)N2c2nc3ccccc3s2)cc1 (configuration not stated) | -4.47 | -1.71 |
| CC(=O)Nc1ncc(Br)cc1[N+](=O)[O-] | -1.26 | -0.391 |
| NC(=O)c1ccccc1NC(=O)c1ccc(-c2cccc(Cl)c2)o1 | -6.51 | -1.94 |
| c1ccc2nn(C34CC5CC(CC(C5)C3)C4)nc2c1 | -1.32 | -0.685 |
| O=c1c2c(nc3c(-c4ccc(Cl)cc4)c(Cc4ccccc4)[nH]n13)CCC2 | -3.87 | -2 |
| Cc1ccc2c(c1)NCC(C(=O)O)O2 (configuration not stated) | -4.87 | -1.31 |
| O=C(C=Cc1ccc([N+](=O)[O-])cc1)NC(=S)NN1CCOCC1 | -5.28 | -1.68 |
| Cc1ccc(C(=O)Nc2ccc(NC(=O)c3ccc(C(C)(C)C)cc3)cc2)cc1[N+](=O)[O-] | -2.5 | -0.888 |
| N#Cc1c(SCC(=O)c2ccccc2)nsc1SCC(=O)c1ccccc1 | -5.48 | -2.94 |
| O=C1OC(c2ccccc2Cl)=NC1=Cc1cccs1 | -0.515 | -0.219 |

| SMILES | corrected activity, negative = more killing [%] | z-score |
| --- | --- | --- |
| O=C(COc1ccc(Cl)cc1)N1CCN(C(=O)c2ccccc2F)CC1 | -1.94 | -0.865 |
| C=CCNC(=O)c1ccc2snnc2c1 | -1.6 | -0.478 |
| COc1ccc(S(=O)(=O)NCc2ccc(C(=O)N(C)Cc3ccco3)cc2)cc1 | -7.7 | -1.89 |
| O=C(NN=Cc1cccnc1)c1cc(C2CC2)[nH]n1 | -2.36 | -1.03 |
| O=C(O)C1C2C=CC(O2)C1C(=O)N1CCC(Cc2ccccc2)CC1 (configuration not stated) | -3.25 | -1.34 |
| CC(C(=O)NCCC1=CCCCC1)c1ccc([N+](=O)[O-])cc1 (configuration not stated) | -0.521 | -0.29 |
| O=[N+]([O-])c1ccc(Nc2ncnc3ccccc23)cc1 | -1.89 | -1.01 |
| O=C1C(=Cc2cccc([N+](=O)[O-])c2)Sc2ccccc21 | -3.79 | -1.61 |
| CC(C)NCCOCCOc1cccc(Br)c1 | -3.24 | -1.21 |
| CCOc1cc(C(=S)N2CCOCC2)ccc1OC(=O)Cc1ccccc1 | -7.5 | -2.32 |
| CC1(C)CC(c2csc(N)n2)CCO1 (configuration not stated) | -2.99 | -1.14 |
| O=C(Nc1cccc2ccccc12)ON=Cc1ccc(F)cc1 | -4.41 | -1.4 |
| Cc1cc(C)n(C(=O)c2nn(C)cc2I)n1 | -2.43 | -0.913 |
| Cc1cc(C)c(S(=O)(=O)NCc2ccc(C(=O)NCCc3ccc(Cl)cc3)cc2)c(C)c1 | -5.64 | -1.38 |
| CSc1nnc2c(n1)OC(c1ccc(OCC(=O)O)cc1)Nc1ccccc1-2 (configuration not stated) | -2.58 | -0.915 |
| CC1=C(C(=O)OCCc2ccccc2)C(c2coc3ccc(C)cc3c2=O)C2=C(CC(c3cccs3)CC2=O)N1 (configuration not stated) | 0.37 | 0.141 |
| COCCNCC(O)Cn1c2ccccc2c2ccccc21 (configuration not stated) | 2.4 | 0.916 |
| CCc1cccc(NC(=O)CN(C)S(=O)(=O)c2cccs2)c1 | -4.79 | -1.36 |
| Cc1ccc(C(=O)Oc2ccc(C(=S)N3CCOCC3)cc2)cc1 | -4.83 | -1.5 |
